About 480 (0.16%) of roughly 300,000 compounds were called active.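 Rule for the calls: active = inhibition over 29.93%, a cutoff 3 SD above the screen mean, later confirmed by dose response; inconclusive = inhibition over 29.93% but no dose response follow-up; inactive = inhibition at most 29.93% or unconfirmed.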 The list is a sample of the results. Measured potencies and affinities stand elsewhere.
experiment: inhibitors of PhoP regulon expression, primary screen, Salmonella Typhimurium, GFP reporter (AID 1863);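 note: 0% = low Mg2+ inducing control and 100% = high Mg2+ repressing control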; details: S. Typhimurium PhoP-regulated promoter GFP reporter, 4 h; at 50 µM; hits give high values

inhibition, inactive:
CCn1cc(C(=O)NCc2ccc3c(c2)OCO3)c(=O)c2cc(F)c(N3CCN(C)CC3)cc21 6.63%
CCN(CC)CCNC(=O)c1cn(CC)c2cc(N3CCN(C)CC3)c(F)cc2c1=O 25.1%
CCN(CC)CCCNC(=O)c1cn(CC)c2cc(N3CCN(C(=O)c4ccco4)CC3)c(F)cc2c1=O 14.4%
CC1(C)S/C(=N/N=C/c2cccs2)NC1=O 0.99%
Cc1ccc(C)c(N2CCN(c3ccc([N+](=O)[O-])cn3)CC2)c1 1.13%
Cn1c(CNC(=O)c2ccc3c(c2)OCO3)nnc1SCC(=O)Nc1ccc(F)cc1 2.02%
COc1ccc(Br)cc1CN(C)C(=O)c1ccccc1OCc1c(C)noc1C -8.01%
Cc1ccc(N(CC(=O)NC2CCCCC2)S(=O)(=O)c2c(C)noc2C)cc1 6.34%
CC(O)CNCCNCc1c(OCc2ccccc2)ccc2ccccc12 (configuration not stated) 32.8%
CC(C)(CO)NCc1c(OCc2ccc(Cl)cc2)ccc2ccccc12 -7.49%
COc1ccc(S(=O)(=O)N2CCC(NC(=O)C3CCCCC3)CC2)cc1 4.35%
Cc1ccc(-c2ccc(=O)n(CC(=O)NCc3ccco3)n2)cc1 6.56%
COc1ccc(NC(=O)C2CCN(S(=O)(=O)c3ccc(OC)c(OC)c3)CC2)c(OC)c1 5.61%
CCOC(=O)c1cnc(-c2ccccc2O)nc1Cl 3.92%
CCOC(=O)C(=O)Nc1ccccc1C(=O)OCC 9.09%
C[C@@H]1CC=C[C@H]2[C@H]1C(=O)N(Cc1ccccc1)[C@H]2c1ccc(-c2ccc(F)cc2)cc1F -3.92%
Cc1cc(C)c2[nH]c(=O)c(C(c3nnnn3CC3CCCO3)N3CCCC(C)C3)cc2c1 (configuration not stated) -1.81%
O=[N+]([O-])c1ccc(Cl)cc1Sc1nc2ccccc2o1 0.44%
O=[N+]([O-])c1ccc(CSc2nc3ccccc3o2)cc1 8.78%
O=S(=O)(Nc1nccs1)c1cnc(Cl)c(Br)c1 -2.83%
Cc1cc(C(=O)CN2C(=O)NC3(CCCc4ccccc43)C2=O)c(C)n1Cc1cccs1 (configuration not stated) 8.89%
CSCCC(NC(=O)c1cccc([N+](=O)[O-])c1)C(=O)OCC(=O)N1CCCC1=O (configuration not stated) 1.97%
CCN=C1SC(CC(=O)NC2CCCCC2)C(=O)N1CC (configuration not stated) 8.13%
Clc1ccc(C[n+]2cc(-c3ccccc3)n3c2CCCCC3)c(Cl)c1 8.08%
Cc1ccc(C[n+]2cc(-c3ccc(Cl)cc3)n3c2CCC3)cc1 31.5%
Clc1ccc(-c2c[n+](Cc3cccc(Cl)c3)c3n2CCC3)cc1 5.53%
Cc1ccc(-c2c[n+](Cc3ccc(Cl)cc3)c3n2CCC3)cc1 -4.34%
COC(=O)C(C)(C(=O)OC)c1ccc(C(F)(F)F)cc1[N+](=O)[O-] -5.58%
C=CCN1C(=O)C(CC(=O)Nc2ccc(OCC)cc2)N(Cc2ccccn2)C1=S (configuration not stated) -2.55%
Cc1ccc(NC(=S)N2CCOCC2)c(C)c1 -0.67%
CN1C(=O)C(O)(CC(=O)c2cccs2)c2ccccc21 (configuration not stated) -3.39%
O=C1C(=O)N(CC2CCCO2)C(c2ccccc2[N+](=O)[O-])/C1=C(/O)c1ccccc1 (configuration not stated) 2.01%
CC1(C)CC(=O)C2=C(C1)OC(c1ccncc1)C(C#N)=C2N (configuration not stated) -4.82%
O=C(NC1CCCCC1)C1CCN(c2cnccn2)CC1 17.7%
O=C(NC(Cc1ccccc1)C(=O)NCc1ccccn1)c1ccco1 (configuration not stated) 1.32%
Nc1nc2ccccc2n1CCOc1ccc(Cl)cc1 11.6%
Nc1nc2ccccc2n1CCOc1ccc(F)cc1 10.1%
CCn1c(N)nc2ccccc21 5.85%
Cc1ccc(Cn2c(N)nc3ccccc32)cc1 11.5%
CC(NC(=O)c1ccco1)C(=O)OCC(=O)c1ccc(Cl)s1 (configuration not stated) -10.8%
CN1C(C(=O)Nc2ncccn2)=C(O)c2ccccc2S1(=O)=O 5.72%
COc1cc(C(=O)NCc2nnc(SCC(=O)Nc3cc(C)on3)o2)cc(OC)c1OC -1.06%
CCOC(CNC(=O)Cn1nc(Cc2ccncc2)c2ccccc2c1=O)OCC 1.12%
Cc1ccccc1/C=N/Nc1nc2ccccc2[nH]1 -7.4%
CCN(CC)c1ccc(/C=N/Nc2nc(C)cc(=O)[nH]2)c(O)c1 6.35%
COc1ccc(O)c(/C=N/Nc2nc3ccccc3[nH]2)c1 -9.48%
CCN(CC)c1ccc(/C=N/Nc2ccccc2)c(O)c1 7.3%
CC1=C(C(N)=O)C(c2ccccn2)n2nc(SCc3ccccc3)nc2N1 (configuration not stated) 1.82%
CCCCSc1nc2c(=O)[nH][nH]c(=O)c2n1Cc1ccccc1 -7.79%
Cc1ccc(NC(=O)NNC(=O)c2ccccc2)cc1 3.02%
C#CCOCCOCCOCCNc1nc(N2CCN(C(=O)CCCCCCCCCCNC(=O)[C@H]([C@@H](C)CC)n3cc(CCCCN=C(N)N)nn3)CC2)nc(N2CCN(C(=O)CCCCCCCCCCNC(=O)[C@H](CCCCN)n3cc(C[C@@H](C)CC)nn3)CC2)n1 21.5%
C#CCOCCOCCOCCNc1nc(N2CCN(C(=O)CCCCCCCCCCNC(=O)[C@H]([C@@H](C)CC)n3cc(CCCCN=C(N)N)nn3)CC2)nc(N2CCN(C(=O)CCCCCCCCCCNC(=O)[C@H](CCCCN)n3cc(C)nn3)CC2)n1 24.6%
C#CCOCCOCCOCCNc1nc(N2CCN(C(=O)CCCCCCCCCCNC(=O)[C@H](CO)n3cc(CCCSC)nn3)CC2)nc(N2CCN(C(=O)CCCCCCCCCCNC(=O)[C@H](CCCN=C(N)N)n3cc(C[C@@H](C)CC)nn3)CC2)n1 4.93%
C#CCOCCOCCOCCNc1nc(N2CCOCC2)nc(N2CCN(C(=O)CCCCCCCCCCNC(=O)[C@H]([C@@H](C)CC)n3cc(CCCCN=C(N)N)nn3)CC2)n1 11.5%
C#CCOCCOCCOCCNc1nc(N2CCN(C(=O)CCCCCCCCCCNC(=O)[C@@H](CCSC)n3cc(CCO)nn3)CC2)nc(N2CCN(C(=O)CCCCCCCCCCNC(=O)[C@H]([C@@H](C)CC)n3cc(CCCCN=C(N)N)nn3)CC2)n1 4.22%
C#CCOCCOCCOCCNc1nc(N2CCN(C(=O)CCCCCCCCCCNC(=O)[C@H]([C@@H](C)CC)n3cc(CCCCCN)nn3)CC2)nc(N2CCN(C(=O)CCCCCCCCCCNC(=O)[C@H]([C@@H](C)CC)n3cc(CCCCN=C(N)N)nn3)CC2)n1 11.9%
Cc1cc(C)nc(-n2nc(C)cc2NC(=O)CNCc2ccccc2)n1 1.3%
COC(=O)c1ccc(COc2ccc(/C=N/Nc3nc(C)cc(=O)[nH]3)cc2)cc1 2.45%
Cc1ccc(N2C(=O)c3cccc4c(Oc5ccccc5[N+](=O)[O-])ccc(c34)C2=O)c(C)c1 -0.66%
CC(=O)c1cccc(S(=O)(=O)N(C)C2CCN(C)CC2)c1 6.64%
COc1cnc(-c2ccccc2)[nH]c1=O 3.46%
COc1cnc(-c2cccc(C(F)(F)F)c2)[nH]c1=O -6.31%
CCN(CC)CCNC(=O)C(=O)Nc1ccc2c(c1)N(S(=O)(=O)c1cccs1)CCC2 0.58%
CC1(C)CC(=O)c2sc(NS(=O)(=O)c3ccc(Cl)cc3)nc2C1 -6.02%
CCn1c(CSc2nnc(-c3ccncc3)n2CCOC)nc2cc(C(=O)O)ccc21 1.32%
COc1ccc(NCC(O)COc2ccc(C(C)(C)C)cc2)cc1 (configuration not stated) 18.9%
CC(C)(C)NCC(O)COc1ccc(Br)cc1 (configuration not stated) -5.49%
Cc1ccc(Nc2cc(C)c3ccc(O)cc3n2)cc1C 59.6%
COc1ccc(Nc2cc(C)c3ccccc3n2)cc1 -10.8%
CC(=O)Nc1ccc(Nc2cc(C)c3ccccc3n2)cc1 -1.27%
COC(=O)c1cc(Nc2cc(C)c3c(O)cccc3n2)cc(C(=O)OC)c1 1.78%
O=C(Nc1ccccc1)c1cnc(-c2ccccc2)nc1-c1ccccc1 -0.26%
NC(=O)C1CCN(C(=O)CSc2ccccn2)CC1 -5.25%
CCCCCCNC(=O)c1cc(S(=O)(=O)N2CCc3ccccc32)ccc1F -0.27%
O=C(NNCc1ccc(O)cc1)c1ccccc1Cl -5.79%
O=C(O)CC(Cc1ccccc1)C(=O)Nc1ccc([N+](=O)[O-])cc1 (configuration not stated) -0.18%
CCOC(=O)C(NC(C)=O)C(O)c1ccc([N+](=O)[O-])cc1 (configuration not stated) 4.56%
NC(CO)C(O)c1ccc([N+](=O)[O-])cc1 (configuration not stated) 2.92%
O=C(O)CC(Cc1ccc(Cl)cc1)C(=O)Nc1ccc([N+](=O)[O-])cc1 (configuration not stated) -6.77%
O=C(Cc1ccccc1)NC(C(=O)O)C(O)c1ccc([N+](=O)[O-])cc1 (configuration not stated) 2.69%
O=[N+]([O-])c1ccc(C(O)C(CO)NC(=S)Nc2ccccc2)cc1 (configuration not stated) -9.91%
COc1ccc(S(=O)(=O)N2CCCCCC2)cc1N(C)S(=O)(=O)c1ccc(C)cc1 -9.69%
CCCC(=O)N(c1ccc(OCC)cc1)C1C=CS(=O)(=O)C1 (configuration not stated) -5.2%
COC(=O)C(c1cc(OC)c(O)c(OC)c1)(N1CCNC(C)C1)C(F)(F)F (configuration not stated) 1.17%
CCOC(=O)c1cn(C2CC2)c2c(F)c(F)c(F)cc2c1=O -6.9%
C[C@@H]1CN(c2c(F)c(N)c3c(=O)c(C(=O)O)cn(C4CC4)c3c2F)C[C@H](C)N1 -7.7%
O=C(O)c1cn(C2CCCCC2)c2ccccc2c1=O -3.48%

From PubChem BioAssay AID1863 (Southern Research Specialized Biocontainment Screening …, 2009)
